{"source": "PubChem BioAssay (NCATS)", "note": "Values joined by “and” are separate entries in the source; they are usually repeats but may differ in a detail not shown here. Equal values may be shown once. Unmarked numbers belong to inactive results. Inconclusive results are not listed. Active and inactive are the calls of the source. Unless noted, calls follow the shape of the dose curve; as a rule, active = well fitted activation curve with a large enough effect; inconclusive = small, poorly fitted or top-dose-only effect; inactive = flat fitted curve, though single readings scatter."}
{"test_system": "not listed separately", "test": "qHTS assay for small molecule activators of the nuclear factor-kappa B (NF-kB) signaling pathway (AID 651749; active = well fitted activation curve with a large enough effect in the signal ratio; the % refers to the signal ratio; also: % of control where 0% means no effect)", "settings": "NF-kB-bla ME-180 cells, beta-lactamase FRET ratio, 16 h; stronger effect = higher value", "procedure,_shortened": "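In this qHTS format, compounds acting as activators increase NF-kB-driven beta-lactamase in ME-180 cells, measured as disrupted FRET after 16 hr exposure at 37C and 5% CO2.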"}
{"molecule": "CCCC(=O)c1cc(O)c(O)cc1O", "activation": "0.282%"}
{"molecule": "Cc1ccc(O)cc1", "activation": "-0.225%"}
{"molecule": "CC(C)(C)c1ccc(O)c(O)c1", "activation": "-0.887% and -1.66%"}
{"molecule": "O=C(NO)c1ccccc1", "activation": "0.132%"}
{"molecule": "CCCCCCCCCCCC[N+](C)(C)Cc1ccccc1", "activation": "3.11%"}
{"molecule": "OCc1c[nH]c2ccccc12", "activation": "-1.28%"}
{"molecule": "CC(C)C(C)(C)C(C)(C)C(C)(C)S", "activation": "-1.05% and -0.196%"}
{"molecule": "CN1C(=O)c2ccccc2C1=O", "activation": "0.745%"}
{"molecule": "CC(C)(c1ccc(O)cc1)c1ccc(O)cc1", "activation": "-0.409% and -2.36% and -2.41%"}
{"molecule": "O=C(Nc1ccc(Cl)cc1)Nc1ccc(Cl)c(Cl)c1", "activation": "6.88%"}
{"molecule": "Cc1cc(C(C)(C)C)c(O)c(C(C)(C)C)c1", "activation": "-0.477%"}
{"molecule": "c1ccc2occc2c1", "activation": "-0.808% and 0.0616% and -0.684%"}
{"molecule": "Nc1cccc2c(N)cccc12", "activation": "-0.416% and 0.0033%"}
{"molecule": "COC(=O)c1c(Cl)c(Cl)c(C(=O)OC)c(Cl)c1Cl", "activation": "0.623%"}
{"molecule": "C1=CC2C3C=CC(C3)C2C1", "note": "(stereo unspecified)", "activation": "-1.05%"}
{"molecule": "CC(=O)OC/C=C(C)/C=C/C=C(C)/C=C/C1=C(C)CCCC1(C)C", "activation": "-1.82% and 0.334%"}
{"molecule": "Brc1ccccc1-c1ccccc1", "activation": "-0.27%"}
{"molecule": "COc1cc(C=O)ccc1O", "activation": "-1.8% and -1.55%"}
{"test_system": "not listed separately", "test": "qHTS assay for small molecule disruptors of the mitochondrial membrane potential - 1 hr assay (AID 651754; calls by dose curve; also: nearly all actives have a fitted effect of over 35% in size; also: potency is read from the fitted curve at half-maximal effect)", "settings": "series mostly up to 92.2 µM", "procedure,_shortened": "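Mitochondrial potential in living HepG2 cells after 1 hr compound treatment at 37C was read with Mito-MPS dye added for a further 30 min. Red aggregate and green monomer fluorescence were measured; loss of potential leaves dye as cytoplasmic monomers.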"}
{"molecule": "Cc1ccc(O)cc1", "Potency": "inactive"}
{"molecule": "CCCCC(CC)COC(=O)c1ccccc1C(=O)O", "note": "(stereo unspecified)", "Potency": "inactive"}
{"molecule": "CC(C)(C)c1ccc(O)c(O)c1", "Potency": "37.6 µM (active)"}
{"molecule": "OCc1c[nH]c2ccccc12", "Potency": "inactive"}
{"molecule": "Nc1c2ccccc2nc2ccccc12", "Potency": "9.44 µM (active)"}
{"molecule": "O=C(c1ccccc1)c1ccccc1", "Potency": "inactive"}
{"molecule": "c1ccc2occc2c1", "Potency": "inactive"}
{"molecule": "CC(=O)OC/C=C(C)/C=C/C=C(C)/C=C/C1=C(C)CCCC1(C)C", "Potency": "inactive"}
{"molecule": "CCCCCCCCCCCCCCCC[n+]1ccccc1", "Potency": "inactive"}
{"molecule": "Brc1ccccc1-c1ccccc1", "Potency": "inactive"}
{"test_system": "not listed separately", "test": "qHTS assay for small molecule disruptors of the mitochondrial membrane potential - 5 hr assay (AID 651755; calls by dose curve; also: nearly all actives have a fitted effect of over 40% in size; also: potency is read from the fitted curve at half-maximal effect)", "settings": "JC-1-type ratio dye; series mostly up to 92.2 µM", "procedure,_shortened": "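Read-out: ratiometric Mito-MPS fluorescence, green monomer (ex 490/em 535) vs red mitochondrial aggregate (ex 540/em 590). HepG2 cells treated 5 hr at 37C before 30 min dye loading.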"}
{"molecule": "CCCC(=O)c1cc(O)c(O)cc1O", "Potency": "inactive"}
{"molecule": "Cc1ccc(O)cc1", "Potency": "inactive"}
{"molecule": "CCCCC(CC)COC(=O)c1ccccc1C(=O)O", "note": "(stereo unspecified)", "Potency": "inactive"}
{"molecule": "OCc1c[nH]c2ccccc12", "Potency": "inactive"}
{"molecule": "Nc1c2ccccc2nc2ccccc12", "Potency": "15 µM (active)"}
{"molecule": "O=C(c1ccccc1)c1ccccc1", "Potency": "inactive"}
{"molecule": "c1ccc2occc2c1", "Potency": "inactive"}
{"molecule": "CC(=O)OC/C=C(C)/C=C/C=C(C)/C=C/C1=C(C)CCCC1(C)C", "Potency": "inactive"}
{"molecule": "CCCCCCCCCCCCCCCC[n+]1ccccc1", "Potency": "inactive"}
{"molecule": "Brc1ccccc1-c1ccccc1", "Potency": "inactive"}
{"biological_target": "Tumor necrosis factor (Homo sapiens) (UniProt P01375)", "sequence (P01375 whole entry, looked up)": "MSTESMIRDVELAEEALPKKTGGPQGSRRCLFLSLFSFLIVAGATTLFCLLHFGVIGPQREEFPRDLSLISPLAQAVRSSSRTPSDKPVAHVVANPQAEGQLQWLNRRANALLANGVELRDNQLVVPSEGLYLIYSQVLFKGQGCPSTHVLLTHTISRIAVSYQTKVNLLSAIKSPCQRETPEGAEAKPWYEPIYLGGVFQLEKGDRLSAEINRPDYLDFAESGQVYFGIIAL", "test": "qHTS assay to identify small molecules that stimulate Tumor Necrosis Factor-alpha (TNF-alpha) secretion (AID 651757; active = well fitted curve in the direction sought with a large enough effect in the signal ratio; the % refers to the signal ratio; also: 0% is about no effect)", "settings": "Human cells, HTRF 665/615 ratio; series mostly up to 92.2 µM", "procedure,_shortened": "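Secreted TNF-alpha quantified by TR-FRET sandwich of two labeled anti-TNF-alpha antibodies, incubated 3 hr at room temperature. Preceded by 17 hr, 37 C compound treatment of THP-1 cells at 3000 cells/well.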"}
{"molecule": "Cc1ccc(O)cc1", "outcome": "inactive"}
{"molecule": "CCCCC(CC)COC(=O)c1ccccc1C(=O)O", "note": "(stereo unspecified)", "outcome": "inactive"}
{"molecule": "CC(C)(C)c1ccc(O)c(O)c1", "outcome": "inactive"}
{"molecule": "O=C(NO)c1ccccc1", "outcome": "inactive"}
{"molecule": "OCc1c[nH]c2ccccc12", "outcome": "inactive"}
{"molecule": "CC(C)C(C)(C)C(C)(C)C(C)(C)S", "outcome": "inactive"}
{"molecule": "CC(C)(c1ccc(O)cc1)c1ccc(O)cc1", "outcome": "inactive"}
{"molecule": "O=C(c1ccccc1)c1ccccc1", "outcome": "inactive"}
{"molecule": "Cc1cc(C(C)(C)C)c(O)c(C(C)(C)C)c1", "outcome": "inactive"}
{"molecule": "c1ccc2occc2c1", "outcome": "inactive"}
{"molecule": "O=C(Oc1ccccc1)c1ccccc1O", "outcome": "inactive"}
{"molecule": "C1=CC2C3C=CC(C3)C2C1", "note": "(stereo unspecified)", "outcome": "inactive"}
{"molecule": "Oc1ccccc1", "outcome": "inactive"}
{"molecule": "CC(=O)OC/C=C(C)/C=C/C=C(C)/C=C/C1=C(C)CCCC1(C)C", "outcome": "inactive"}
{"molecule": "CCCCCCCCCCCCCCCC[n+]1ccccc1", "outcome": "inactive"}
{"molecule": "Brc1ccccc1-c1ccccc1", "outcome": "inactive"}
{"test_system": "not listed separately", "test": "qHTS assay to identify small molecules that stimulate interleukin-8 (IL-8) secretion (AID 651758; active = well fitted activation curve with a large enough effect in the signal ratio; the % refers to the signal ratio; also: 0% is about no effect)", "settings": "HTRF ratio (665/615); series mostly up to 92.2 µM", "procedure,_shortened": "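Compounds are added to THP-1 cells (2000 per well) and left 16 hrs at 37 C. A labeled anti-IL-8 antibody pair is then added, and IL-8 secretion is measured by time-resolved FRET after 1-3 hrs at room temperature.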"}
{"molecule": "CCCCC(CC)COC(=O)c1ccccc1C(=O)O", "note": "(stereo unspecified)", "outcome": "inactive"}
{"molecule": "O=C(NO)c1ccccc1", "outcome": "inactive"}
{"molecule": "CC(C)C(C)(C)C(C)(C)C(C)(C)S", "outcome": "inactive"}
{"molecule": "Brc1ccccc1-c1ccccc1", "outcome": "inactive"}
{"biological_target": "Peroxisome proliferator-activated receptor alpha (Homo sapiens) (UniProt Q07869)", "sequence (Q07869 whole entry, looked up, the tested form may be a part)": "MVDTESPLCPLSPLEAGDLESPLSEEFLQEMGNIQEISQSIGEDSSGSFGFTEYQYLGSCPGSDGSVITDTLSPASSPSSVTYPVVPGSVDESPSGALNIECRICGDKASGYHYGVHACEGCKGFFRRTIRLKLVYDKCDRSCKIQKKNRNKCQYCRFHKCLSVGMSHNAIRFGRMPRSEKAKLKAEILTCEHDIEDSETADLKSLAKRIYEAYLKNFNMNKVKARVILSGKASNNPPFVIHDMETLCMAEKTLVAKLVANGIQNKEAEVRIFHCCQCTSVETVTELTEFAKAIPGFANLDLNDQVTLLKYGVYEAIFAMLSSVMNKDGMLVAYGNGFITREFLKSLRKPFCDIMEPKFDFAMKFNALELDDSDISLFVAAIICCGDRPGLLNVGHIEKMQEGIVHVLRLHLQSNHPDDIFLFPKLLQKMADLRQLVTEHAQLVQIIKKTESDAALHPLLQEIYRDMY", "test": "qHTS assay for small molecule agonists of the peroxisome proliferator-activated receptor alpha (PPARalpha) signaling pathway (AID 651778); also: % of control where 0% means no effect", "settings": "PathHunter PPARalpha complementation, chemiluminescence, 6 h; stronger effect = higher value", "procedure,_shortened": "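Enzyme-fragment complementation assay in which ligand-bound PPARalpha translocates and forms an active enzyme that generates chemiluminescence. Cells were plated overnight, exposed to compound for 6 hr at 37 C, and then given detection reagent for 60 min at room temperature.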"}
{"molecule": "CCCC(=O)c1cc(O)c(O)cc1O", "max response": "-3.73%"}
{"molecule": "Cc1ccc(O)cc1", "max response": "-0.0678%"}
{"molecule": "CC(C)(C)c1ccc(O)c(O)c1", "max response": "11.7% and 0.802%"}
{"molecule": "O=C(Oc1ccccc1)c1cccc(C(=O)Oc2ccccc2)c1", "max response": "4.8%"}
{"molecule": "O=C(NO)c1ccccc1", "max response": "-0.429%"}
{"molecule": "CCCCCCCCCCCC[N+](C)(C)Cc1ccccc1", "max response": "8.99%"}
{"molecule": "OCc1c[nH]c2ccccc12", "max response": "-6.59%"}
{"molecule": "Nc1ccc(O)cc1", "max response": "-0.783%"}
{"molecule": "CC(C)C(C)(C)C(C)(C)C(C)(C)S", "max response": "-3.79% and -2.56%"}
{"molecule": "CN1C(=O)c2ccccc2C1=O", "max response": "-1.08%"}
{"molecule": "Nc1c2ccccc2nc2ccccc12", "max response": "-4.95%"}
{"molecule": "CC(C)(c1ccc(O)cc1)c1ccc(O)cc1", "max response": "-6.65% and -3.38% and -3.11%"}
{"molecule": "CCN(CC)CCOc1ccc(/C(=C(\\Cl)c2ccccc2)c2ccccc2)cc1", "max response": "11.1%"}
{"molecule": "O=C(c1ccccc1)c1ccccc1", "max response": "-0.839% and -0.419%"}
{"molecule": "O=C(Nc1ccc(Cl)cc1)Nc1ccc(Cl)c(Cl)c1", "max response": "-0.555%"}
{"molecule": "OCCOCCN1CCN(C(c2ccccc2)c2ccc(Cl)cc2)CC1", "note": "(stereo unspecified)", "max response": "-2.06%"}
{"molecule": "Cc1cc(C(C)(C)C)c(O)c(C(C)(C)C)c1", "max response": "0.589%"}
{"molecule": "c1ccc2occc2c1", "max response": "0.199% and 3.33% and -1.19%"}
{"molecule": "Nc1cccc2c(N)cccc12", "max response": "-0.422% and -2.29%"}
{"molecule": "COC(=O)c1c(Cl)c(Cl)c(C(=O)OC)c(Cl)c1Cl", "max response": "-0.617%"}
{"molecule": "O=C(Oc1ccccc1)c1ccccc1O", "max response": "7.82% and -2.96%"}
{"molecule": "C1=CC2C3C=CC(C3)C2C1", "note": "(stereo unspecified)", "max response": "-3.12%"}
{"molecule": "Oc1ccccc1", "max response": "-1.31% and -1.33% and -1.91%"}
{"molecule": "Cc1ncc(CO)c(CO)c1O", "max response": "-1.89%"}
{"molecule": "CC(=O)OC/C=C(C)/C=C/C=C(C)/C=C/C1=C(C)CCCC1(C)C", "max response": "-6.94% and -1.56%"}
{"molecule": "CCCCCCCCCCCCCCCC[n+]1ccccc1", "max response": "1.85%"}
{"molecule": "Brc1ccccc1-c1ccccc1", "max response": "-0.0593%"}
{"molecule": "COc1cc(C=O)ccc1O", "max response": "-1.16% and -2.1%"}
